In PubChem BioAssay AID485346 (Sanford-Burnham Center for Chemical Genomics, 2010):
Hit rate of the full screen: of about 330,000 compounds, about 10,000 (3%) were called active.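 How the source made its calls: active means inhibition of at least 50% at 8 µM in the primary screen; inactive means the rest.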 For the sample, actives were picked, then their nearest neighbours and some compounds at random.

Target: Protein Mdm4 (Homo sapiens) + E3 ubiquitin-protein ligase Mdm2 (Homo sapiens) (UniProt O15151+Q00987)
Assay: disruptors of Mdm2/MdmX RING complex – cell-based, luminescence, split luciferase, SaOS-2, uHTS, primary screen (AID 485346)
Conditions: SaOS-2 split-luciferase Mdm2/MdmX complementation, at 8 µM, stronger effect = higher value

Protein Mdm4 (Homo sapiens) + E3 ubiquitin-protein ligase Mdm2 (Homo sapiens), sequence (O15151 whole entry, looked up): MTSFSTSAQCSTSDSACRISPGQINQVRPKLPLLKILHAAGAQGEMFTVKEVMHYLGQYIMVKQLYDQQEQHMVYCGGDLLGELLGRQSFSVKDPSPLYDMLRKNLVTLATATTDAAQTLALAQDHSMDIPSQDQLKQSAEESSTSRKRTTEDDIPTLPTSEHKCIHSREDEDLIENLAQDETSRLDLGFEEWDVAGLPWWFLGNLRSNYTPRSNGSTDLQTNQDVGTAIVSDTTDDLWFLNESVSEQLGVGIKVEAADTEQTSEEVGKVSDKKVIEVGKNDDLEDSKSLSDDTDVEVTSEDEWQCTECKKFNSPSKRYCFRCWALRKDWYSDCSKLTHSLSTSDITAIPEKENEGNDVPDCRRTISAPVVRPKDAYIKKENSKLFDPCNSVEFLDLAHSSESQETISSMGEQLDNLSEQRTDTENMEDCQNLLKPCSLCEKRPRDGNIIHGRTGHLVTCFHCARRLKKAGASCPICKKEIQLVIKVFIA
Protein Mdm4 (Homo sapiens) + E3 ubiquitin-protein ligase Mdm2 (Homo sapiens), sequence (Q00987 whole entry, looked up): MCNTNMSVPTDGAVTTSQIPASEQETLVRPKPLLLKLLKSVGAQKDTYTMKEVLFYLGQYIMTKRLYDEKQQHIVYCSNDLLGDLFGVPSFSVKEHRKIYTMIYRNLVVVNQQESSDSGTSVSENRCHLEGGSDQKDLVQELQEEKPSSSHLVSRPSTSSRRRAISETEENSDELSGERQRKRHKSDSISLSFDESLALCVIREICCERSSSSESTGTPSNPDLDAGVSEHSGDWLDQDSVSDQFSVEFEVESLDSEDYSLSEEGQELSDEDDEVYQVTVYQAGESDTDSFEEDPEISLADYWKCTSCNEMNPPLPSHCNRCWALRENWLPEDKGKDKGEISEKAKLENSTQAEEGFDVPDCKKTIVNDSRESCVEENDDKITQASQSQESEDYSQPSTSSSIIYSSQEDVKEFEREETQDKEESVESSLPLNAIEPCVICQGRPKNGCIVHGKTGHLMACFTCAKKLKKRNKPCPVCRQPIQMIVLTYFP

Compound	inhibition
Cc1ccc(S(=O)(=O)N2CCCCC2)cc1C(=O)N1CCN(CCO)CC1	18.6% (inactive)
Nc1ccc2nn(-c3ccc(Cl)cc3)nc2c1	-91.9% (inactive)
CC1=CC(C)(C)Nc2ccc(OC(=O)CN3C(=O)C4CCCCC4C3=O)cc21 (stereo not drawn)	54% (active)
Cc1nc(NC(=O)c2cccc(Cl)c2)sc1-c1csc(Nc2cccc(Cl)c2)n1	-2.75% (inactive)
CC(=O)c1ccc2c(c1)c1ccccc1n2CC(C)C	47.4% (inactive)
CC(=O)N1CCc2c(sc(NC(=O)CCS(=O)(=O)c3ccc(C)cc3)c2C(N)=O)C1	25.4% (inactive)
CSc1ncc(Cl)c(C(=O)Nc2cc(C)ccc2C)n1	-15.6% (inactive)
Cc1n[nH]c(=O)nc1N/N=C/c1cccs1	-4.56% (inactive)
CC1CCN(C(=O)c2cc3nc(C4CC4)cc(C(F)(F)F)n3n2)CC1	0.061% (inactive)
C=CCC(CC=C)(C(N)=O)c1ccccc1	11.4% (inactive)
CCN(CC)C(=O)CC(c1ccc2c(c1)OCO2)c1c(OC)cc(OC)c2c(-c3ccccc3)cc(=O)oc12 (stereo not drawn)	13% (inactive)
Cc1ccc(/C=N/NC(=O)C2=NNC(c3ccccc3)(c3ccccc3)C2)c(O)c1	42.2% (inactive)
COc1ccc(/C=C/c2nnc(NC(=O)C(C)C)s2)cc1	18.7% (inactive)
Cc1nn(Cc2ccccc2)c(C)c1C(=O)NCCN1C(=O)S/C(=C\c2ccc(F)cc2)C1=O	26.7% (inactive)
Cc1ccc2c(c1)N(CC(=O)N(Cc1ccccn1)Cc1ccco1)C(=O)C(C(C)C)O2 (stereo not drawn)	2.25% (inactive)
Clc1cccc(Cl)c1OCCOCCNCc1ccccc1	89.2% (active)
COc1cc(/C=C/C(=O)OCC(=O)NCCCc2ccccc2)ccc1O	-15.8% (inactive)
COc1cc(OC)cc(C(=O)NC(=S)N2CCN(c3ccc(C(F)(F)F)cc3[N+](=O)[O-])CC2)c1	17.3% (inactive)
Cc1ccc2sc(N(CCN(C)C)C(=O)/C=C/c3cccs3)nc2c1C	52.3% (active)
CC1(c2ccccc2)NC(=O)N(CC(=O)N2CC(=O)Nc3ccccc32)C1=O (stereo not drawn)	-7.07% (inactive)

Compound	inhibition
CCN(Cc1ccccc1)S(=O)(=O)c1cc2c3c(c1)CCN3C(=O)CC2	-8.54% (inactive)
CC(NC(=O)c1cccc(S(=O)(=O)N2CCc3ccccc3C2)c1)c1ccco1 (stereo not drawn)	3.48% (inactive)
CCOC(=O)C1=CN(Cc2ccc(Br)cc2)S(=O)(=O)NC1C (stereo not drawn)	12.1% (inactive)
CC(C)(C)NC(=O)NC(=O)CN1CCC(Cc2ccccc2)CC1	12% (inactive)
Clc1ccc(C2[C@H]3CN(CC4CCCCC4)[C@H](c4ccccc4)C34CC2(c2cccnc2)C4)cn1 (stereo partly drawn)	-0.579% (inactive)
CC(=O)N(Cc1cc(=O)[nH]c2ccccc12)c1ccc(C)cc1C	15.3% (inactive)
Cc1cc(NC(=O)CSc2ncc(C(F)(F)F)cc2Cl)no1	6.3% (inactive)
CCn1cc(C(=O)N[C@@H](C)C(=O)NCCO)c(=O)c2cc3c(cc21)OCO3	-4.24% (inactive)
CCC(C)NC(=O)c1cc(Cl)ccc1OC (stereo not drawn)	2.55% (inactive)
O=C1NC[C@@H](c2ccccc2)OC(=O)[C@H](Cc2ccc(F)cc2)CC/C=C/C[C@H]1CC(=O)N(CCO)Cc1ccccc1	59.7% (active)
Cn1nccc1C(=O)NC1CCCc2c1cnn2-c1ccccc1F (stereo not drawn)	-1.1% (inactive)
COc1cc(NC(=O)c2ccccc2NS(=O)(=O)c2ccc(Cl)s2)cc(OC)c1	85.1% (active)
COCCCNC(=O)/C=C/c1ccc(OCc2c(F)cccc2Cl)cc1	-0.73% (inactive)
CCC(C)C(N=C1NS(=O)(=O)c2ccccc21)C(=O)N1CCC(C)CC1 (stereo not drawn)	11.7% (inactive)
O=C(Nc1cc2c3c(c1)C1CCCC1CN3CC1CCCC21)c1ccc([N+](=O)[O-])cc1 (stereo not drawn)	14.3% (inactive)
CC(C)c1ccc(NC(=O)C2CCCN(S(=O)(=O)c3cccnc3)C2)cc1 (stereo not drawn)	20.9% (inactive)
COc1cc(OC)c2c(-c3cccc(-c4cccc(N)c4)c3)cc(=O)oc2c1	75% (active)
CN(C)/C(CN1CCCCC1)=C1\N=C(c2ccccc2)OC1=O	0.454% (inactive)
Cc1c(Br)c([N+](=O)[O-])nn1C(C)C(=O)Nc1nccs1 (stereo not drawn)	9.97% (inactive)
Cn1nnnc1-c1cc(Cl)cc(Cl)c1	16.3% (inactive)

Compound	inhibition
CCc1ccccc1NC(=O)c1ccc2snnc2c1	25.3% (inactive)
Cc1ccccc1NC(=O)NNC(=O)OC(C)(C)C	20.7% (inactive)
Cc1cc(NC(=O)CCC(=O)N(c2cccc(F)c2)C(C(=O)NC2CCCC2)c2ccncc2)no1 (stereo not drawn)	-20% (inactive)
CCCCN1CCNC1=S	27% (inactive)
COc1ccc(C(=O)O/N=C(\N)Cc2ccc(Cl)cc2Cl)cc1OC	97.2% (active)
CN(C)c1ccc(/C=C/C(=O)c2ccc(O)cc2)cc1[N+](=O)[O-]	11.6% (inactive)
CC(C)=CCc1c(O)c(CC=C(C)C)c2occ(-c3ccc(O)cc3)c(=O)c2c1O	45.8% (inactive)
CCCC[C@@H]1CN=C(N)N1CCc1cc(C(F)(F)F)cc(C(F)(F)F)c1	68.1% (active)
Cc1cccn2c(=O)c3cc(C(=O)NCC4CCCO4)c(=N)n(Cc4ccc(F)cc4)c3nc12 (stereo not drawn)	19.6% (inactive)
COCc1cc(C)nc(Nc2cc(C)ccc2C)c1C#N	17.9% (inactive)
COCCN(C(=O)CC1CCCCC1)c1c(N)n(CC(C)C)c(=O)[nH]c1=O	13.6% (inactive)
O=C(CCNC(=O)c1ccccc1Cl)NCc1ccco1	2.16% (inactive)
Cc1ccc(NC(=O)Nc2ccccc2)c(Br)c1	-41.3% (inactive)
CCOc1ccc2[nH]c(=O)c(CN(CCCO)S(=O)(=O)c3ccc(F)cc3)cc2c1	-3.41% (inactive)
CN(C)CCCN(C(=O)c1ccc(S(=O)(=O)N2CCCc3ccccc32)cc1)c1nc2ccc(F)cc2s1	76% (active)
CCOc1ccccc1C1CC(c2cccc(NS(C)(=O)=O)c2)=NN1C(=O)c1ccccc1 (stereo not drawn)	8.21% (inactive)
COc1cc(NC(=S)NCCSc2ccc(C)cc2)cc(OC)c1	27.5% (inactive)
Cn1c(=O)n(C)c2cc(C(=O)Nc3ccc4c(c3)OCO4)ccc21	60.2% (active)
